Results taken from PubChem BioAssay (EPA / NIEHS).
Results filed as inconclusive are left out. The source made the active and inactive calls. How the source made its calls, unless noted: active means hit-call score of the fitted dose curve at least 0.9, where 1 is the maximum; inactive means score below 0.9.

How the values were obtained:
[1] = CCTE_Mundy_HCI_Cortical_Synap_Neur_Matur_SynapseCount: CCTE's Synaptogenesis and Neurite Maturation Assay in rat cortical cells for Synapse Count, Mundy Lab (AID 2284218)
Procedure, shortened: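 Endpoint: synapses/neuron by HCI (synaptophysin puncta on MAP2-labelled neurites, Hoechst nuclei). Rat primary cortical cells, AraC DIV 5, dosed DIV 7, fixed DIV 12; DMSO negative control.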

[2] = CCTE_Mundy_HCI_Cortical_Synap_Neur_Matur_NeuriteCount: CCTE's Synaptogenesis and Neurite Maturation Assay in rat cortical cells for Neurite Count, Mundy Lab (AID 2284222);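 further: exposure from day 7 to day 12 in vitro with readout at day 12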
Procedure, shortened: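 Rat primary cortical cells; AraC added at DIV 5, chemicals dosed with media change at DIV 7 through DIV 12. MAP2/synaptophysin/Hoechst immunostaining, high-content imaging of neurite number; fitted relative to DMSO.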

[3] = CCTE_Mundy_HCI_Cortical_Synap_Neur_Matur_CellBodySpotCount: CCTE's Synaptogenesis and Neurite Maturation Assay in rat cortical cells for Cell Body Spot Count, Mundy Lab (AID 2284223)
Procedure, shortened: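 Primary rat cortical cultures, AraC added at DIV 5; dosed DIV 7 through DIV 12 […]. Fixed, stained for MAP2 and synaptophysin with Hoechst; cell body-associated synaptophysin puncta per neuron counted by high-content imaging, loss vs DMSO.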

[4] = CCTE_Mundy_HCI_hNP1_Pro_ResponderAvgInten: CCTE's Proliferation Assay in human neuroprogenitor cells, Mundy Lab (AID 2284224; active means hit-call score of the fitted dose curve at least 0.9, where 1 is the maximum)
Procedure, shortened: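 Proliferation was scored as BrdU labelling intensity in human neural progenitors derived from WA09 embryonic cells, measured 26.25 hours after chemical dosing. Activity was fitted relative to DMSO.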

[5] = CCTE_Mundy_HCI_Cortical_NOG_NeuronCount: CCTE's Neurite Outgrowth Assay in rat cortical cells for Neuron Count, Mundy Lab (AID 2284236; active means hit-call score of the fitted dose curve at least 0.9, where 1 is the maximum;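 further: neurons counted by imaging betaIII-tubulin and Hoechst stained cortical cells; cells exposed to compound for about 48 hours before fixation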)
Procedure, shortened: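 Read-out: neuron number by high-content imaging of betaIII-tubulin (Alexa Fluor-488) and Hoechst-labelled rat primary cortical cells.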

[6] = CCTE_Mundy_HCI_Cortical_NOG_BPCount: CCTE's Neurite Outgrowth Assay in rat cortical cells for Branch Point Count, Mundy Lab (AID 2284237)
Procedure, shortened: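 Measured 50.33 h after dosing, this morphology endpoint uses rat primary cortical cultures labelled for betaIII-tubulin. Branch points are quantified by high-content imaging, with DMSO as negative control and baseline.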

[7] = CCTE_Mundy_HCI_hNP1_Casp3_7: CCTE's Caspase-Glo 3/7 Assay in human neuroprogenitor cells for Apoptosis, Mundy Lab (AID 2284240)
Procedure, shortened: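 Apoptosis is scored by activated caspase-3/7 luminescence in WA09-derived neural progenitor cells, measured 26.5 h after chemical dosing. Values represent gain of signal relative to DMSO vehicle.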

[8] = CCTE_Mundy_HCI_hNP1_CellTiter: CCTE's Cell Titer-Glo 2 Assay in human neuroprogenitor cells for Viability, Mundy Lab (AID 2284241; active means hit-call score of the fitted dose curve at least 0.9, where 1 is the maximum)
Procedure, shortened: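 Human neural progenitor cells (hNP1, WA09-derived) were plated on poly-L-ornithine/laminin and grown 40 to 44 hours at 37 °C, 5% CO2 before chemical addition. Twenty-four hours later, ATP was measured by CellTiter-Glo luminescence; loss of signal versus DMSO indicates reduced viability.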

[9] = IUF_NPC2c_oligodendrocyte_migration_120hr: Leibniz Research Institute for Environmental Medicine (IUF) 120-hour Neural Progenitor Cell Migration Assay for Oligodendrocyte Migration (NPC2c) (AID 2284297);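 further: O4-positive oligodendrocyte migration distance divided by radial glia migration distance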
Procedure, shortened: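 Human fetal neural progenitor spheres (0.3 mm) are plated on poly-D-lysine/laminin in N2 differentiation medium and exposed for 120 h, with half-medium renewal at day 3. Oligodendrocyte (O4+) migration distance comes from ICC imaging, normalised to radial glia migration.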

[10] = IUF_NPC2a_radial_glia_migration_120hr: Leibniz Research Institute for Environmental Medicine (IUF) 120-hour Neural Progenitor Cell Migration Assay for Radial Glia Migration (NPC2a) (AID 2284298)
Procedure, shortened: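 Human fetal-cortex neural progenitor spheres (0.3 mm) plated on poly-D-lysine/laminin in N2 differentiation medium, exposed 120 h at 37C with half-medium renewal at day 3. Radial glia migration distance (um) measured from Hoechst-stained nuclei images; DMSO baseline.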

[11] = IUF_NPC2a_radial_glia_migration_72hr: Leibniz Research Institute for Environmental Medicine (IUF) 72-hour Neural Progenitor Cell Migration Assay for Radial Glia Migration (NPC2a) (AID 2284299)
Procedure, shortened: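 Spheres of human primary neural progenitors migrate on poly-D-lysine/laminin under compound exposure at 37C, 5% CO2. The 72 h radial glia migration distance comes from brightfield images, measured manually.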

[12] = IUF_NPC2b_neuronal_migration_120hr: Leibniz Research Institute for Environmental Medicine (IUF) 120-hour Neural Progenitor Cell Migration Assay for Neuron Migration (NPC2b) (AID 2284300)
Procedure, shortened: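 0.3 mm hNPC spheres on poly-D-lysine/laminin in N2 differentiation medium exposed 120 h, half-medium refresh day 3; 7 concentrations, DMSO max 0.1%. Neuron (TUBB3) distance from sphere core by ICC imaging, normalised to radial glia migration.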

[13] = IUF_NPC3_neuronal_differentiation_120hr: Leibniz Research Institute for Environmental Medicine (IUF) 120-hour Neuronal Differentiation Assay (NPC3) (AID 2284301)
Procedure, shortened: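 Value is percent TUBB3-positive neurons among Hoechst-stained nuclei in the migration area, scored by trained CNN after 120 h differentiation. Primary hNPC spheres on poly-D-lysine/laminin, N2 medium, continuous dosing from day 0, half-refeed day 3; DMSO reference.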

[14] = IUF_NPC4_neurite_length_120hr: Leibniz Research Institute for Environmental Medicine (IUF) 120-hour Neuronal Morphology Assay for Neurite Length (NPC4) (AID 2284302)
Procedure, shortened: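 Neurite length, the mean in um across TUBB3-stained neurons, is derived by skeletonization of high-content images after 120 h differentiation. Compound exposure, 7 concentrations plus solvent control, ran from plating of hNPC spheres on poly-D-lysine/laminin, with medium half-replaced on day 3.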

[15] = IUF_NPC5_oligodendrocyte_differentiation_120hr: Leibniz Research Institute for Environmental Medicine (IUF) 120-hour Oligodendrocyte Differentiation Assay (NPC5) (AID 2284304; active means hit-call score of the fitted dose curve at least 0.9, where 1 is the maximum;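 further: primary human fetal neural progenitor spheres plated to migrate and differentiate; share of O4-positive cells among Hoechst nuclei found by CNN image analysis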)
Procedure, shortened: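 Human fetal neural progenitor spheres (0.3 mm) plated on poly-D-lysine/laminin in N2 differentiation medium and exposed for 120 h at 7 concentrations, with half-medium renewal at day 3. O4-positive cells identified by CNN, expressed as percent of Hoechst nuclei.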

[16] = IUF_NPC4_neurite_area_120hr: Leibniz Research Institute for Environmental Medicine (IUF) 120-hour Neuronal Morphology Assay for Neurite Area (NPC4) (AID 2284305; active means hit-call score of the fitted dose curve at least 0.9, where 1 is the maximum)
Procedure, shortened: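 Neurite area (pixels, nuclei excluded) of TUBB3-positive neurons from hNPC spheres differentiating 5 days under continuous exposure at 37 C, 5% CO2. High-content imaging; loss of signal versus DMSO control across 7 concentrations.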

[17] = IUF_NPC2-5_cytotoxicity_72hr: Cytotoxicity Assessment at 72 hours in the Leibniz Research Institute for Environmental Medicine (IUF) Neural Progenitor Cell Migration and Differentiation Assay for Cytotoxicity (NPC2-5) (AID 2284306; active means hit-call score of the fitted dose curve at least 0.9, where 1 is the maximum;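 further: LDH release into supernatant measured by resorufin fluorescence marking membrane damage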)
Procedure, shortened: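 Membrane-integrity cytotoxicity at 72 h, read as LDH-driven resorufin fluorescence in supernatant. hNPC spheres from fetal cortex differentiate on coated plates in N2 medium, 37C, 5% CO2; seven serial compound concentrations plus solvent control (DMSO ≤0.1%).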

[18] = IUF_NPC2-5_cytotoxicity_120hr: Cytotoxicity Assessment at 120 hours in the Leibniz Research Institute for Environmental Medicine (IUF) Neural Progenitor Cell Migration and Differentiation Assay (NPC2-5) (AID 2284307; active means hit-call score of the fitted dose curve at least 0.9, where 1 is the maximum)
Procedure, shortened: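 Human fetal (GW 16-19) neural progenitor spheres (0.3 mm) plated on poly-D-lysine/laminin in N2 differentiation medium, exposed 120 h with half-medium renewal at day 3; 7 concentrations plus solvent control, DMSO ≤0.1%. LDH release in supernatant read by resorufin fluorescence.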

[19] = IUF_NPC2-5_cell_number_120hr: Cell Number Assessment at 120 hours in the Leibniz Research Institute for Environmental Medicine (IUF) Neural Progenitor Cell Migration and Differentiation Assay (NPC2-5) (AID 2284308);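 further: count of Hoechst-stained nuclei in migration zone around plated human neural progenitor spheres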
Procedure, shortened: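 Human fetal neural progenitor spheres (0.3 mm) plated on poly-D-lysine/laminin in N2 differentiation medium, exposed five days across 7 concentrations with half-medium refresh at day 3. Hoechst-positive nuclei counted in migration area at 120 h, relative to DMSO.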

[20] = IUF_NPC2-5_viability_120hr: Viability Assessment at 120 hours in the Leibniz Research Institute for Environmental Medicine (IUF) Neural Progenitor Cell Migration and Differentiation Assay (NPC2-5) (AID 2284312)
Procedure, shortened: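 Alamar blue resorufin fluorescence read after 5 days of differentiation, with compound present from day 0 and replenished at day 3. Primary hNPC spheres on laminin-coated plates, 37C; seven concentrations plus solvent control, fitted against DMSO.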

[21] = CCTE_Mundy_HCI_iCellGluta_NOG_NeuriteLength: CCTE's Neurite Outgrowth Assay in iCellGluta cells for Neurite Length, Mundy Lab (AID 2284318; active means hit-call score of the fitted dose curve at least 0.9, where 1 is the maximum)
Procedure, shortened: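 Automated high-content imaging of betaIII-tubulin (Alexa Fluor-488) and Hoechst-stained cells gave neurite length, normalized to the DMSO baseline.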

[22] = IUF_NPC1_cytotoxicity_72hr: Cytotoxicity Assessment at 72 hours in the Leibniz Research Institute for Environmental Medicine (IUF) Neural Progenitor Cell Proliferation Assay (NPC1) (AID 2284332; active means hit-call score of the fitted dose curve at least 0.9, where 1 is the maximum;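 further: rising LDH signal means more cytotoxicity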)
Procedure, shortened: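 Readout is fluorescence from LDH-dependent resazurin conversion, sampled from culture medium after compound contact lasting 72 h. Each well holds one 0.25-0.35 mm human progenitor sphere kept at 37C, 5% CO2 with EGF and FGF.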

[23] = CCTE_Mundy_HCI_iCellGluta_NOG_NeuronCount: CCTE's Neurite Outgrowth Assay in iCellGluta cells for Neuron Count, Mundy Lab (AID 2284340; active means hit-call score of the fitted dose curve at least 0.9, where 1 is the maximum;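 further: cells fixed about 48 h after compound addition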)
Procedure, shortened: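 Neuron count read by automated high-content imaging of Hoechst 33342 and betaIII-tubulin/Alexa Fluor-488 labelling in human iPSC glutamatergic neurons. Activity fitted relative to DMSO.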

[24] = CCTE_Mundy_HCI_iCellGluta_NOG_NeuriteCount: CCTE's Neurite Outgrowth Assay in iCellGluta cells for Neurite Count, Mundy Lab (AID 2284342; active means hit-call score of the fitted dose curve at least 0.9, where 1 is the maximum;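 further: chemical exposure about 48 hours starting 2 hours after plating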)

With `CCCCCC(C)(CC)C(=O)NC` (centres undefined) the outcome [1] was “inactive”, the outcome [2] was “inactive” and the outcome [3] was “inactive”. For the same molecule, the outcome [4] was “inactive”, the outcome [5] was “inactive” and the outcome [6] was “inactive”. For the same molecule, the outcome [7] was “inactive”, the outcome [8] was “inactive” and the outcome [9] was “inactive”. The outcome [10] was “inactive”, the AC50 [11] was 1.02 µM (active) and the outcome [12] was “inactive”. The outcome [13] was “inactive”, the outcome [14] was “inactive” and the outcome [15] was “inactive”. The outcome [16] was “inactive”, the outcome [17] was “inactive” and the outcome [18] was “inactive”. For the same molecule, the outcome [19] was “inactive”, the outcome [20] was “inactive” and the outcome [21] was “inactive”. For the same molecule, the outcome [22] was “inactive”, the outcome [23] was “inactive” and the outcome [24] was “inactive”.
